Results on eight compounds are retold here after PubChem BioAssay (Tox21).

Experiment [1] in a line: Nuclear factor erythroid 2-related factor 2/antioxidant responsive element (Nrf2/ARE) small molecule agonists: qHTS cell viability counter screen in human keratinocytes (AID 1919968; active = well fitted curve in the direction sought with a large enough effect in the repeat runs; an effect the other way counts as inactive or inconclusive; note: nearly all actives have a fitted effect of over 55% in size; note: potency is the fitted concentration of half-maximal effect). Summed up: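 Measured as CellTiter-Fluor fluorescence, this readout tracks cytotoxicity in the same wells as the ARE-luciferase screen. HaCaT reporter cells (1,500/well) received compounds after a 5 h pre-incubation and were exposed for 23 h.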
(In qHTS, concentration-response curves come from the screen itself.)

In experiment [2] the target is Gonadotropin-releasing hormone receptor (Homo sapiens) (UniProt P30968). Briefly: Human gonadotropin-releasing hormone receptor (GnRHR) small molecule agonists, calcium flux assay in GnRHR-HEK293 cells (AID 1920063). Note: nearly all actives have a fitted effect of over 35% in size. Summed up: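 Fluorescence kinetics (480 nm excitation, 540 nm emission; 3 min, 1 s steps) report calcium mobilisation in human GnRHR-HEK293 cells in agonist mode. Dye incubation: 1 h, 37 C.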

The target in experiment [3] is KiSS-1 receptor (Homo sapiens) (UniProt Q969F8). Description: Human kisspeptin (KISS1R) small molecule agonists, calcium flux assay in KISS1R-HEK293 cells (AID 1920064; active = well fitted curve in the direction sought with a large enough effect in the repeat runs; an effect the other way counts as inactive or inconclusive). Summed up:
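Measures KISS1R agonism through calcium-sensitive dye fluorescence in stably transfected HEK293 cells, read for 3 min after pin-tool compound delivery; 15-point titrations in triplicate.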
(Calcium flux is commonly read through the fluorescence of an indicator in the cells.)

The nature of experiment [4]: G protein-coupled receptor (GPCR) small molecule agonists, calcium flux assay: HEK293 wild type cell line counter screen (AID 1920065). A digest of the protocol:
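Readout: fluorescence at 480 nm excitation/540 nm emission, sampled at 1 s intervals for 3 min. Cells had been cultured 18 h, then dye-loaded 1 h at 37 C before compound or ATP addition.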

A short description of experiment [5]: p53 small molecule agonists, cell-based qHTS assay with human liver microsomes (AID 1963577).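 Note: p53 response element beta-lactamase reporter cells with liver microsomes plus NADPH.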 A digest of the protocol:
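HLM-supplemented p53RE-bla reporter assay: 16 h compound exposure at 37 C, microsomes and NADPH each 0.5 mg/mL final, read by fluorescence intensity.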

Experiment [6] can be described thus: p53 small molecule agonists, cell-based qHTS assay with rat liver microsomes (AID 1963578). Summed up:
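Quantitative HTS of the Tox21 10K library: p53RE-bla cells, rat liver microsomes plus NADPH at 0.5 mg/mL final each, 16 h at 37 C, beta-lactamase fluorescence detection.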

The nature of experiment [7]: p53 small molecule agonists, cell-based qHTS assay with human liver microsomes: qHTS cell viability counter screen (AID 1963579). Note: nearly all actives have a fitted effect of over 45% in size. Note: potency is the fitted concentration of half-maximal effect. A digest of the protocol:
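Viability of p53RE-bla cells is measured as CellTiter-Glo luminescence following a 16 h, 37 C incubation with compound, liver microsomes from human donors and NADPH.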

Experiment [8] in a line: p53 small molecule agonists, cell-based qHTS assay with rat liver microsomes: qHTS cell viability counter screen (AID 1963580). Note: nearly all actives have a fitted effect of over 45% in size. Note: potency is the fitted concentration of half-maximal effect. A digest of the protocol:
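HCT-116 p53RE-bla, 4,000 cells/well, 5 h pre-incubation; cpd + rat liver microsomes 0.5 mg/mL + NADPH 0.5 mg/mL (final); 16 h, 37 C; CellTiter-Glo, 30 min RT; luminescence.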

Experiment [9] in a line: p53 small molecule agonists, cell-based qHTS assay: qHTS cell viability counter screen (AID 1963581). Note: nearly all actives have a fitted effect of over 45% in size. Note: potency is the fitted concentration of half-maximal effect. A digest of the protocol:
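In the same plates used for the p53 bla reporter, HCT-116 cells given compounds for 16 h at 37 C received CellTiter-Glo; luminescence was recorded 30 min later at room temperature.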

Experiment [10] in a line: p53 small molecule agonists, cell-based qHTS assay (AID 1963582; active = well fitted activation curve with a large enough effect in the signal ratio in the repeat runs, not every such curve was filed as active; the % refers to the signal ratio). A digest of the protocol: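 Compounds are pin-transferred in DMSO onto p53RE-bla cells and incubated 16 h at 37 C. The B/G FRET beta-lactamase substrate is then applied for 2 h at RT and fluorescence recorded.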
In experiment [11] the target is 5-hydroxytryptamine receptor 2A (Homo sapiens) (UniProt P28223). Briefly: 5-hydroxytryptamine receptor 2A (HTR2A) small molecule antagonists, cell-based qHTS assay (AID 1963586). Note: nearly all actives have a fitted effect of over 45% in size. Summed up: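 Antagonist-mode intracellular calcium assay: DOI (4 nM) added after 5 min compound pre-incubation at room temperature to dye-loaded HTR2A-CHO cells. Fluorescence followed for 3 min, sampled every second.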

The target is the same in experiment [12]. Description: 5-hydroxytryptamine receptor 2A (HTR2A) small molecule agonists, cell-based qHTS assay (AID 1963587). Note: nearly all actives have a fitted effect of over 30% in size. Summed up:
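Kinetic calcium-flux fluorescence (2 min, 1 sec intervals) after compound addition in agonist mode. HTR2A-CHO cells were cultured 18 h, then dye-loaded 1 h at 37 C.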

Experiment [13] has as its target Muscarinic acetylcholine receptor M1 (Homo sapiens) (UniProt P11229). Description: Cholinergic receptor muscarinic 1 (CHRM1) small molecule agonists, cell-based qHTS assay (AID 1963589). Note: nearly all actives have a fitted effect of over 35% in size. A digest of the protocol: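 Each compound was tested at 15 concentrations across three independent runs on dye-loaded CHO cells stably expressing human CHRM1, reading intracellular calcium fluorescence kinetically at 1 sec intervals.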

Experiment [14] is described as follows: cAMP Responsive Elements (CRE) small molecule antagonists, cell-based qHTS assay (AID 1963591; active = well fitted inhibition curve with a large enough effect in the signal ratio in the repeat runs, not every such curve was filed as active; the % refers to the signal ratio). Summed up: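 Inhibition of NKH477-driven (0.25 uM final) CRE-beta-lactamase signal in HEK293T cells, 3 h compound exposure at 37 °C, detected by FRET substrate fluorescence.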
Experiment [15] deals with Beta-2 adrenergic receptor (Homo sapiens) (UniProt P07550). Briefly: Adrenergic beta2 receptor (ADRB2) small molecule antagonists, cell-based qHTS assay (AID 1963592). Note: series mostly up to about 92 µM; nearly all actives have a fitted effect of over 50% in size. A digest of the protocol:
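Cells (CHO, stable ADRB2 overexpression) incubated 18-20hr at 37C; compounds added from DMSO; agonist mix (1nM isoproterenol, 100uM IBMX, 25uM Ro-20-1724) added; 0.5hr RT; d2-cAMP and anti-cAMP-cryptate added; 1hr RT; 665/615 nm read.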

Experiment [16] concerns the target D(2) dopamine receptor (Homo sapiens) (UniProt P14416). Description: Dopamine D2 receptor (DRD2) small molecule agonists, cell-based qHTS assay (AID 1963594). Note: nearly all actives have a fitted effect of over 35% in size. Summed up: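 cAMP accumulation in DRD2-HEK293 cells measured by HTRF after 1 h detection; compounds added 10 min before NKH477 (200nM […]) forskolin-analogue stimulation, 30 min at room temperature, with Ro20-1724 present at 0.1 mM final.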

Experiment [17] shares this target. Briefly: Dopamine D2 receptor (DRD2) small molecule antagonists, cell-based qHTS assay (AID 1963595; active = well fitted inhibition curve with a large enough effect in the signal ratio in the repeat runs, with a control signal flat; the % refers to the signal ratio). Summed up: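 Human DRD2 antagonist qHTS measuring cAMP by HTRF. The cells are exposed to compound for 10 min, then to NKH477 (200 nM) and quinpirole (12 nM) for 30 min at RT, with Ro20-1724 (0.1 mM) present throughout.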
For experiment [18], the target named is Muscarinic acetylcholine receptor M1 (Homo sapiens) (UniProt P11229). Description: Cholinergic receptor muscarinic 1 (CHRM1) small molecule antagonists, cell-based qHTS assay (AID 1963588). Note: nearly all actives have a fitted effect of over 40% in size. Note: potency is the fitted concentration of half-maximal effect. Summed up: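 CHRM1-CHO calcium-flux assay, antagonist mode. Cells were seeded 18 h, dye-loaded 1 h at 37 C and given compound for 5 min at RT, then acetylcholine was added at 50nM. FDSS fluorescence was read 3 min; 15 concentrations, three runs.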

A short description of experiment [19]: cAMP Responsive Elements (CRE) small molecule agonists, cell-based qHTS assay (AID 1963590). Summed up:
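Cell line: CRE-bla HEK 293T; medium DMEM/10% dialyzed FBS/0.1 mM NEAA/1 mM pyruvate/25 mM HEPES; 3 h compound exposure; beta-lactamase FRET readout after 2 h substrate loading at RT.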

For experiment [20], the target named is Beta-2 adrenergic receptor (Homo sapiens) (UniProt P07550). Description: Adrenergic beta2 receptor (ADRB2) small molecule agonists, cell-based qHTS assay (AID 1963593).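 Note: CHO cells stably overexpressing human ADRB2.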 Summed up:
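CHO cells stably over-expressing ADRB2 were plated overnight at 37C, then dosed with compounds plus a stimulation mix containing 100uM IBMX and 25uM Ro-20-1724 for 0.5hr at room temperature. cAMP was measured by HTRF competition, 1hr.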

Values without a mark were called inactive. Results filed as inconclusive are left out. Activity calls are given as the source filed them. Unless noted, calls come from the whole dose curve.

Chain of Gonadotropin-releasing hormone receptor (Homo sapiens) (P30968 whole entry, looked up): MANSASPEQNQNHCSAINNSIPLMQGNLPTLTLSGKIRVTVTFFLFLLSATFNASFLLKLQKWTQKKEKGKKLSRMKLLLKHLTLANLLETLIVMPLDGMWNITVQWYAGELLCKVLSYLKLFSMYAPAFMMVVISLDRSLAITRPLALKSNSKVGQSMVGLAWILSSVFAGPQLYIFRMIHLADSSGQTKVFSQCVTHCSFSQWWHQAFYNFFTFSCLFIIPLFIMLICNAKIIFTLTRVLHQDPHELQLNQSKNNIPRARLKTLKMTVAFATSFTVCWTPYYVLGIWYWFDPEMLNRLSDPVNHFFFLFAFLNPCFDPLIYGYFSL
Chain of KiSS-1 receptor (Homo sapiens) (Q969F8 whole entry, looked up): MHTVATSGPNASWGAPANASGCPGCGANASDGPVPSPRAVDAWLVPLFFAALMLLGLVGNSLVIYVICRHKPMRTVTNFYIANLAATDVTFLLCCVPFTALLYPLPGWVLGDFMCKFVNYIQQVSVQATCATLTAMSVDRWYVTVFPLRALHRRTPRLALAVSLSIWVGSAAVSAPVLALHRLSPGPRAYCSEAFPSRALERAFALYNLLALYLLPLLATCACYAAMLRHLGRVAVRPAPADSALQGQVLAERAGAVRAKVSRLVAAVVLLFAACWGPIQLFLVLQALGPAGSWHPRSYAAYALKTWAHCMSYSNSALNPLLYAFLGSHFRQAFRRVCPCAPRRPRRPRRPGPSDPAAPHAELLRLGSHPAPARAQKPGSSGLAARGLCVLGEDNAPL
Chain of Muscarinic acetylcholine receptor M1 (Homo sapiens) (P11229 whole entry, looked up): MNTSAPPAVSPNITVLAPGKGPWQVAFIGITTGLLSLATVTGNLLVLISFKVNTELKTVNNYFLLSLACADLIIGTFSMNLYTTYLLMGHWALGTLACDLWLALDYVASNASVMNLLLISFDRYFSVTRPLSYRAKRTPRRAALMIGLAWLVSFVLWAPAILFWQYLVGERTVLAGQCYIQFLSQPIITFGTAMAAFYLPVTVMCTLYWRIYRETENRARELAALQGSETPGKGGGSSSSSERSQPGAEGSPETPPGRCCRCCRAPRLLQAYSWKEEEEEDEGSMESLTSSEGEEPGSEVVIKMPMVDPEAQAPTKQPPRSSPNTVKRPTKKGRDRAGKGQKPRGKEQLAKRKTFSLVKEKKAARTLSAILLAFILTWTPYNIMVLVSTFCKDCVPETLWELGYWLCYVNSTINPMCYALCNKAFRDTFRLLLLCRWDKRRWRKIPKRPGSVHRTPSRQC
Chain of D(2) dopamine receptor (Homo sapiens) (P14416 whole entry, looked up): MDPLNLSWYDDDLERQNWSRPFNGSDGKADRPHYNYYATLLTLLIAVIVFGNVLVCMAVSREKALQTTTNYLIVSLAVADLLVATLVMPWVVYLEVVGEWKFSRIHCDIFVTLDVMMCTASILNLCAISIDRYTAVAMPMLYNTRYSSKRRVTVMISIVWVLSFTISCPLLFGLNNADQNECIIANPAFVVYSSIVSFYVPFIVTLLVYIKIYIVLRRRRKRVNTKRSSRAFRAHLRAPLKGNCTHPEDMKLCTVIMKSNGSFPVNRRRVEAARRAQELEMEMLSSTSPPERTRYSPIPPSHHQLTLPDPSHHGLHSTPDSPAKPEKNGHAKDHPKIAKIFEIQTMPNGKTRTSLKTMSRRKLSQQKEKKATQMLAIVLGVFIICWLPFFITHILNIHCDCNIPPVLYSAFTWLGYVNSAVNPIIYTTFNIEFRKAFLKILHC
Chain of 5-hydroxytryptamine receptor 2A (Homo sapiens) (P28223 whole entry, looked up): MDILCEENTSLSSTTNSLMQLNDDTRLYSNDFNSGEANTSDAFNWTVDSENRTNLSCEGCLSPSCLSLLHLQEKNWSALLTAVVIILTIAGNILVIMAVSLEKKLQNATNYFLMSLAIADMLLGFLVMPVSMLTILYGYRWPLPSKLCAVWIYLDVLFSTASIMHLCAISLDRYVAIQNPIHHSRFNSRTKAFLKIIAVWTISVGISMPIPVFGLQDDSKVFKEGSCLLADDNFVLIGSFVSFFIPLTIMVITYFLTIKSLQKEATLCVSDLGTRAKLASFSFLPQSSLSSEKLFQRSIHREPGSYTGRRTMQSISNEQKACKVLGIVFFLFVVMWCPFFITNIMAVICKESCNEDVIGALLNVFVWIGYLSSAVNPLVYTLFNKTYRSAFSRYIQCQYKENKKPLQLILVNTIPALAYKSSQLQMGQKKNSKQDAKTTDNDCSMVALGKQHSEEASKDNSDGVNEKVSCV
Chain of Beta-2 adrenergic receptor (Homo sapiens) (P07550 whole entry, looked up): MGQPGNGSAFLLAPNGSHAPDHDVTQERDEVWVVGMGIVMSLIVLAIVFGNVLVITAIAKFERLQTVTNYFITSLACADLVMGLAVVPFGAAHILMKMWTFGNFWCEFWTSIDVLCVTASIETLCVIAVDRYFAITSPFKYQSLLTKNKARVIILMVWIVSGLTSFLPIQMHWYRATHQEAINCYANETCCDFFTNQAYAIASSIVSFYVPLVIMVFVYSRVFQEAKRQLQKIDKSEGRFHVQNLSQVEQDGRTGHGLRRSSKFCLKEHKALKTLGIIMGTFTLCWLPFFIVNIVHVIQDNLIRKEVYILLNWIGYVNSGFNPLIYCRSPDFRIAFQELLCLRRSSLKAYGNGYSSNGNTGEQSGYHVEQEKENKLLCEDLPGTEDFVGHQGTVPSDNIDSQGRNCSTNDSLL

Take `S=c1nccc[nH]1`: the Potency result in [1], in [2], in experiment [3], in experiment [4], in [5] and in experiment [6] was “inactive” throughout. The Potency entry in experiment [7], in [8], in experiment [9], in [10], in experiment [11] and in [12] was “inactive” in each case. Further, the Potency result in experiment [13], in [14], in [15], in experiment [16] and in [17] was “inactive” throughout.
Consider `Cc1cc(Cl)c(C)cc1Cl`, for which the Potency entry in experiment [1], in [2], in experiment [3], in [4], in experiment [5] and in [6] was “inactive” throughout. Moreover, the Potency result in experiment [7], in experiment [8], in experiment [9], in experiment [10], in experiment [12] and in experiment [18] was “inactive” each time. Moreover, the Potency result in experiment [13], in experiment [19], in experiment [14], in [15], in [20] and in experiment [16] was “inactive” throughout. In [17], the Potency result was “inactive”.
As for `CC(C)(C)c1ccc(C(=O)CCCN2CCC(OC(c3ccccc3)c3ccccc3)CC2)cc1`, the Potency is 6.68 µM (active) in [1] and 11.2 µM (active) in experiment [9]. The Potency result in experiment [2], in experiment [3], in [4], in experiment [5], in [6] and in experiment [7] was “inactive” in each case. Besides, the Potency result in experiment [8], in experiment [15] and in experiment [17] was “inactive” in each case.
Take `CCCCOc1ccc(N)cc1`: the Potency result in [1], in [2], in [3], in experiment [4], in experiment [5] and in experiment [6] was “inactive” throughout. In addition, the Potency entry in experiment [7], in [8], in [9], in experiment [11], in experiment [12] and in experiment [18] was “inactive” each time. The Potency entry in experiment [13], in [14], in [15], in experiment [20], in experiment [16] and in experiment [17] was “inactive” in each case.
Take `CCC(C)Nc1ccc(NC(C)CC)cc1` (stereo unspecified): the Potency was 3.93 µM (active) in experiment [1]; 2.08 µM (active) in [7]; 4.66 µM (active) in experiment [8]; 10.4 µM (active) in [9]; 9.6 µM (active) in [18]. Further, the Potency result in [2], in experiment [3], in experiment [4], in [5], in [6] and in experiment [11] was “inactive” each time. Also, the Potency result in experiment [13] is “inactive”.
As for `Brc1c(NC2=NCCN2)ccc2nccnc12`, the Potency entry in experiment [1], in experiment [2], in experiment [3], in [4], in [5] and in [6] was “inactive” each time. For the same compound, the Potency result in experiment [7], in [8], in [9], in [10], in experiment [19] and in [14] was “inactive” each time. Besides, the Potency result in experiment [15], in [20], in [16] and in experiment [17] was “inactive” throughout.
For `Cc1ccc2ccc(Cl)cc2n1`, the Potency result in [1], in experiment [2], in experiment [3], in experiment [4], in experiment [5] and in [6] was “inactive” each time. In addition, the Potency result in [7], in [8], in experiment [9], in experiment [11], in [12] and in experiment [18] was “inactive” throughout. For the same compound, the Potency entry in [13], in experiment [19], in [14], in [15], in experiment [16] and in experiment [17] was “inactive” throughout.
Take `CC(C)C1=CC2=CC[C@@H]3[C@](C)(CCC[C@@]3(C)C(=O)O)[C@H]2CC1`: the Potency result in [1], in experiment [2], in experiment [3], in experiment [4], in experiment [5] and in experiment [6] was “inactive” each time. Besides, the Potency result in [7], in experiment [8], in experiment [9], in [11], in experiment [18] and in experiment [13] was “inactive” each time. Also, the Potency result in experiment [15], in experiment [16] and in experiment [17] was “inactive” in each case.
